# Sampled rows, rich in hits. Any-hit rate of the full collection: about 2.8%.
# IP6K1 inh = blocks human inositol hexakisphosphate kinase 1; 0.81% of 140,000 active; IP6K1 kinase, ADP-Glo luminescence, 2 h; hits give low values; activity change, % (series mostly up to about 58 µM); in the data active = activity change below about -25%
# Target sequence (Q92551 whole entry, looked up): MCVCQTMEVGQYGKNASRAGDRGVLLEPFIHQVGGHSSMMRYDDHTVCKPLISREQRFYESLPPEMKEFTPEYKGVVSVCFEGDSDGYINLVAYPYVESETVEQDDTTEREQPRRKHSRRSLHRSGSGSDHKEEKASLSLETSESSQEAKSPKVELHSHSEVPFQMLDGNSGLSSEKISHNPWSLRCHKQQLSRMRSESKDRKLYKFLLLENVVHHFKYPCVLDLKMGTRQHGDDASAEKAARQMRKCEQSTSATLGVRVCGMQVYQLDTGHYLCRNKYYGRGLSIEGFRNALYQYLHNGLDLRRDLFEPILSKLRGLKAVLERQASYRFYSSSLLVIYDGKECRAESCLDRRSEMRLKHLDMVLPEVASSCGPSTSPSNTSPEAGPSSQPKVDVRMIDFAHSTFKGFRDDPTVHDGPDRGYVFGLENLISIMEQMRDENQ
#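 ADP-Glo luminescence measures ADP made by human IP6K1 during a 2 h RT reaction with ATP/IP6 (mix at 1.3 mM/130 uM); top library doses 57.5 and 19.1 uM final.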
# KDM5B inh = KDM5B demethylase inhibition. Potency, µM (series often up to 57.7 µM), most hits filed as inhibitors. Q9UGL1. KDM5B demethylase, FDH-coupled NADH fluorescence (FDH is formaldehyde dehydrogenase). 2.6% of 220,000 active; also: nearly all actives have a fitted effect of over 70% in size
#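 Compound dilutions met 200 nM (final) KDM5BΔAP for 10 min at room temperature before substrate addition. The substrate mix held 12.5 µM H3K4me3 with cofactors 25 µM α-ketoglutarate and 50 µM Fe²⁺. NADH signal gain over 30 min defined activity.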
# IP6K1 inh cnf = confirmation of human IP6K1 inhibitors; shares compounds with IP6K1 inh; recombinant IP6K1 kinase, ADP-Glo luminescence, 2 h; Potency, µM (series often up to 49 µM), actives largely listed as inhibitors; 13% of 1,200 active; AID 1645852; also: nearly all actives have a fitted effect of over 65% in size
# Hits are given with their value; . = inactive; ? = inconclusive; / = no result shown. Unless noted, calls follow the shape of the dose curve; as a rule, active = well fitted inhibition curve with a large enough effect; inconclusive = small, poorly fitted or top-dose-only effect; inactive = no such curve, though single readings can be large or run the other way.
SMILES,IP6K1 inh,KDM5B inh,IP6K1 inh cnf
CCOC(=O)c1ccc(NC(=O)CC2C(=O)N(c3ccc(F)cc3)C(=O)N2Cc2ccc(C)cc2)cc1 (stereo not drawn),-29,.,?
Cc1cc(C)cc(NC(=O)c2csc3c2CCCC3)c1,/,.,/
Cn1nnnc1Sc1ncnc2scc(Br)c12,/,/,.
O=C1/C(=C/c2ccc(F)c(Br)c2)Cc2ccccc21,/,.,/
CCCS(=O)(=O)Nc1ccc(F)c(C(=O)c2c[nH]c3ncc(Cl)cc23)c1F,-31.1,/,?
c1cn(-c2ccc(-c3nc(C4CCOC4)no3)cc2)cn1 (stereo not drawn),-28,.,.
O=C(c1ccccc1F)N1CCCn2cc(-c3ccccc3F)nc21,.,.,/
O=C(Cc1cccc(F)c1)NC1CCN(c2cc(-c3cccs3)[nH]n2)C1 (stereo not drawn),.,?,/
N#Cc1c(O)c2c(-c3ccc(-c4ccccc4O)cc3)csc2[nH]c1=O,-46,/,?
O=C(c1cncc(N2CCC3(CCCNC3=O)C2)n1)N1CCOCC1 (stereo not drawn),.,?,/
CN(Cc1cccc(N2CCN(S(=O)(=O)c3c(Cl)cccc3Cl)CC2)c1)S(C)(=O)=O,.,/,/
COc1ccc(NC(=O)Cn2c(N3CCC(C)CC3)nc(C)cc2=O)cc1,.,.,/
COc1ccc(OC)c(CNC(=O)C2CCN(c3nnc(N4CCCCC4=O)s3)CC2)c1,/,.,/
CCCCCC(=O)N1CC[C@@H](CC(=O)O)[C@@H](CC2=NCCc3cc(OC)ccc32)C1,.,?,/
COCCN1CCC2(C1)CN(C)c1ccc(C(=O)Nc3ccc(F)cc3)cc12 (stereo not drawn),.,?,/
CCc1noc(-c2ccn3c(CNC(=O)Cc4cccc(F)c4)nnc3c2)n1,.,.,/
CCOc1ccc(Cl)cc1CN(C)c1cc(C2CC(O)C2)nc(N)n1 (stereo not drawn),.,.,/
Cc1ccc(CS(=O)(=O)c2ncc(Cl)c(C(=O)Nc3nc4ccc(C)cc4s3)n2)cc1,.,.,/
Cc1ccc(CN2CCC(CNc3cc(C4CC(O)C4)ncn3)CC2)o1 (stereo not drawn),.,.,/
O=S(Cc1ccc(F)cc1)Cc1cccc(C(F)(F)F)c1 (stereo not drawn),/,.,/
CN(C(=O)c1ccnc(-c2nnc3ccc(N4CCOCC4)nn23)c1)c1ccccc1,.,?,/
CCCCCCCCCCCCCCCCC(C(=O)O)C(O)(CC(=O)O)C(=O)O (stereo not drawn),-78,/,23µM
CCOC(=O)[C@H]1C[C@]2(CCCCN(CCOC)C2=O)N(C(=O)CCc2ccccc2)[C@H]1c1ccco1,.,/,/
COC(=O)[C@@H]1Cc2c([nH]c3ccccc23)[C@H]2C[C@@H](NCc3cccnc3)C[C@@H](c3ccc(F)cc3)N21,.,?,/
CCCC(=O)N1c2nc(CC)nn2C2(CCCCC2)[C@@H]2CCCC[C@@H]21,/,.,/
SMILES,IP6K1 inh,KDM5B inh,IP6K1 inh cnf
O=C(Cc1c[nH]c2ncc(-c3cccnc3)cc12)Nc1ccc(F)cc1,.,.,/
COc1ccc(-c2c(C(=O)NC(C)C)nc3sccn23)cc1,.,/,/
CCOc1cc(-c2ccc(OC(=O)c3ccc(C)cc3)c(OC)c2)cc(=O)c2c(C)oc(C)c12,-27,?,.
CCn1c2ccccc2c2cc(CNC34CC5CC(CC(C5)C3)C4)ccc21,/,.,/
COc1nc2nc(CC3CC3)n(C)c2cc1-c1ccc(O)c(F)c1,.,?,/
Cc1cccc(-c2nc3c4ccccc4nc(NCc4ccccc4Cl)n3n2)c1,-27.2,.,.
COc1ccc2nc3n(c2c1)[C@@H](CNS(=O)(=O)c1ccc(F)cc1)COC3,.,.,/
CN(C)C(=O)CN1CCN(C(C(=O)O)c2c[nH]c3cc(F)ccc23)CC1 (stereo not drawn),/,.,/
CC(C)c1nc2c(c(-c3ccc(Cl)cc3)n1)CCN(C(=O)c1ccc3c(c1)OCO3)CC2,.,.,/
O=C(Nc1ccccc1F)c1cnn2c(C(F)F)cc(C3CC3)nc12,/,.,/
COc1ccc(CC(=O)N2CCC[C@H]2c2nc(-c3ccccc3Cl)no2)cc1,.,.,/
Cc1ccc(-c2noc([C@@H]3C[C@@H](O)CN3Cc3ncc[nH]3)n2)cc1F,.,.,/
COCc1cc(C)nc2sc3c(c12)NC(c1ccccc1C(=O)O)N(c1ccc(OC)cc1)C3=O (stereo not drawn),-31,?,.
O=C(N[C@@H]1C[C@@H]2CO[C@H](c3ccccc3)C[C@@H]2C1)c1cc2ccccc2o1,.,/,/
CC(=O)NC(C)c1nc2ccccc2n1Cc1ccccc1Cl (stereo not drawn),-26,.,.
CCCc1ccc(NC(=O)C2CCCN(c3cnccn3)C2)cc1 (stereo not drawn),.,.,/
CCC1CN(C(=O)Nc2ccc(C)c(F)c2)c2ccccc2S1 (stereo not drawn),-27,.,.
COc1cccc(-c2nc3cc(SC)ccc3cc2CN(C)Cc2ccno2)c1,-33,28µM,.
